Compounds without any hit were thinned out: in the full panel of roughly 79,000, 15% have a hit. A number with no mark means an inactive call. Calls of active or inactive are those of the source. Rule as the data show it: active = growth inhibition above about 70%; inactive = the rest.

Assay [1] is described as follows: NCI Yeast Anticancer Drug Screen. Data for the rad50 strain (AID 155).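 Also: 0% = growth of vehicle-only cultures of the same strain.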 Particulars: S. cerevisiae rad50 strain growth inhibition, active compounds read high. An outline of the steps: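 Readout: growth inhibition relative to vehicle-treated cultures. Compound exposure was carried out in a genetically defined yeast strain deficient in DNA damage repair.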
Assay [2] is described as follows: NCI Yeast Anticancer Drug Screen. Data for the mec2-1 strain (AID 157). As to conditions: S. cerevisiae mec2-1 strain, active compounds read high. An outline of the steps: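 Each compound was tested on mec2-1 yeast, a strain altered in DNA damage repair or cell cycle control. Growth inhibition is reported relative to vehicle.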
Assay [3] in a line: NCI Yeast Anticancer Drug Screen. Data for the sgs1 mgt1 strain (AID 161).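 Also: 0% = growth of cultures given vehicle only.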 Particulars: S. cerevisiae sgs1 mgt1 strain, active compounds read high. The gist of the method: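 Test agents were incubated with a DNA-repair-mutant yeast strain. Growth was then read and compared against vehicle-treated controls.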
Assay [4] can be described thus: NCI Yeast Anticancer Drug Screen. Data for the cln2 rad14 strain (AID 165).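 Also: 0% = growth equal to vehicle treated cultures.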 As to conditions: S. cerevisiae cln2 rad14 strain, active compounds read high. An outline of the steps:
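Test compounds were added to cln2 rad14 yeast cultures; inhibition of growth was then determined by comparison with vehicle treatment.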

A short description of assay [5]: NCI Yeast Anticancer Drug Screen. Data for the bub3 strain (AID 167). Particulars: S. cerevisiae bub3 mutant strain, active compounds read high. An outline of the steps: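 Readout: yeast growth inhibition, expressed relative to vehicle-only wells. The test organism is a mutant strain from a panel with lesions in DNA repair or checkpoint genes.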
Assay [6] can be described thus: NCI Yeast Anticancer Drug Screen. Data for the mlh1 rad18 strain (AID 175). As to conditions: S. cerevisiae mlh1 rad18 strain growth inhibition, active compounds read high. An outline of the steps: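 Inhibition values reflect reduced growth of mutant yeast versus vehicle-treated controls following compound exposure; the mutations affect DNA damage repair.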
[7] abbreviates: at 5.0 µM (retest, dose inferred, filed as 0.5).
[8] abbreviates: at 50.0 µM (retest, dose inferred, filed as 5.0).

For the compound `Cc1cc(N/N=C/c2cccc3ccccc23)c2cc3c(cc2n1)OCO3`, the growth inhibition was 7% in assay [1] (setting [7]); 72% (active) in assay [1] (setting [8]); 99.2% (active) in assay [1] (at 50.0 µM); 2% in assay [2] (setting [7]); 79% (active) in assay [2] (setting [8]); 99% (active) in assay [2] (at 50.0 µM). The growth inhibition is 27% in assay [3] (setting [7]); 72% (active) in assay [3] (setting [8]); 99.1% (active) in assay [3] (at 50.0 µM); -6% in assay [4] (setting [7]); 56% in assay [4] (setting [8]); 97.8% (active) in assay [4] (at 50.0 µM). The growth inhibition in assay [5] (setting [7]) is -3%; in assay [5] (setting [8]) it was 75% (active); in assay [5] (at 50.0 µM), 99.2% (active); in assay [6] (setting [7]), 20%; in assay [6] (setting [8]), 91% (active); in assay [6] (at 50.0 µM), 98.5% (active).

For `O=C(O/N=C1/CCCC/C1=C\c1ccccc1)c1ccccc1`, the growth inhibition in assay [1] (setting [7]) was 24%; in assay [1] (setting [8]), 86% (active); in assay [1] (at 50.0 µM) it was 76.2% (active); in assay [2] (setting [7]), 17%; in assay [2] (setting [8]), 95% (active); in assay [2] (at 50.0 µM) it was 88.3% (active). Also, the growth inhibition in assay [3] (setting [7]) is 51%; in assay [3] (setting [8]), 94% (active); in assay [3] (at 50.0 µM), 85.8% (active); in assay [4] (setting [7]) it was 47%; in assay [4] (setting [8]) it was 97% (active); in assay [4] (at 50.0 µM), 87% (active). Also, the growth inhibition was 53% in assay [5] (setting [7]); 94% (active) in assay [5] (setting [8]); 81.1% (active) in assay [5] (at 50.0 µM); 19% in assay [6] (setting [7]); 82% (active) in assay [6] (setting [8]); 81.7% (active) in assay [6] (at 50.0 µM).

`COc1ccc(C2CC(CO)ON2c2ccccc2)cc1` (stereo not given): the growth inhibition in assay [1] (setting [7]) was -17%; in assay [1] (setting [8]), 7%; in assay [1] (at 50.0 µM) it was 98% (active); in assay [2] (setting [7]) it was -14%; in assay [2] (setting [8]), -9%; in assay [2] (at 50.0 µM), 98.5% (active). The growth inhibition in assay [3] (setting [7]) is -1%; in assay [3] (setting [8]), -15%; in assay [3] (at 50.0 µM), 98.4% (active); in assay [4] (setting [7]), -23%; in assay [4] (setting [8]), -18%; in assay [4] (at 50.0 µM) it was 97.9% (active). For the same compound, the growth inhibition in assay [5] (setting [7]) is -21%; in assay [5] (setting [8]) it was -33%; in assay [5] (at 50.0 µM), 98.5% (active); in assay [6] (setting [7]) it was -6%; in assay [6] (setting [8]) it was 1%; in assay [6] (at 50.0 µM) it was 98.8% (active).

With `CCN(CC)Cc1cc(N=Nc2c(O)ccc3c(N=Nc4ccc(O)c(CN(CC)CC)c4)c(O)ccc23)ccc1O`, the growth inhibition in assay [1] (setting [7]) was 62%; in assay [1] (setting [8]), 86% (active); in assay [1] (at 50.0 µM), 96.4% (active); in assay [2] (setting [7]), -2%; in assay [2] (setting [8]), 53%; in assay [2] (at 50.0 µM) it was 85.4% (active). For the same compound, the growth inhibition in assay [3] (setting [7]) was 1%; in assay [3] (setting [8]) it was 76% (active); in assay [3] (at 50.0 µM) it was 94.3% (active); in assay [4] (setting [7]), -7%; in assay [4] (setting [8]) it was 56%; in assay [4] (at 50.0 µM), 56.6%. Moreover, the growth inhibition in assay [5] (setting [7]) is -1%; in assay [5] (setting [8]), 61%; in assay [5] (at 50.0 µM), 65.8%; in assay [6] (setting [7]), -1%; in assay [6] (setting [8]), 72% (active); in assay [6] (at 50.0 µM), 93.7% (active).

Consider `C=C1CC(c2ccc(OCCCN3C(=O)c4ccccc4C3=O)c(OC)c2)OC1=O` (stereo not given), for which the growth inhibition in assay [1] (setting [7]) is -9%; in assay [1] (setting [8]), 97% (active); in assay [1] (at 50.0 µM), 76.3% (active); in assay [2] (setting [7]) it was 24%; in assay [2] (setting [8]), 91% (active); in assay [2] (at 50.0 µM), 88.2% (active). Also, the growth inhibition in assay [3] (setting [7]) was 1%; in assay [3] (setting [8]), 89% (active); in assay [3] (at 50.0 µM), 91% (active); in assay [4] (setting [7]), 11%; in assay [4] (setting [8]) it was 93% (active); in assay [4] (at 50.0 µM), 89.2% (active). For the same compound, the growth inhibition in assay [5] (setting [7]) is -16%; in assay [5] (setting [8]) it was 95% (active); in assay [5] (at 50.0 µM), 92% (active); in assay [6] (setting [7]) it was 10%; in assay [6] (setting [8]), 97% (active); in assay [6] (at 50.0 µM) it was 96.8% (active).

`Cn1cc(NC(=O)Nc2cc(C(=O)Nc3cc(C(=O)Nc4ccc5cc(S(=O)(=O)O)cc(S(=O)(=O)O)c5c4)n(C)c3)n(C)c2)cc1C(=O)Nc1cc(C(=O)Nc2ccc3cc(S(=O)(=O)O)cc(S(=O)(=O)O)c3c2)n(C)c1`: the growth inhibition in assay [1] (setting [7]) is 68%; in assay [1] (setting [8]), 98% (active); in assay [1] (at 50.0 µM), 91% (active); in assay [2] (setting [7]) it was 36%; in assay [2] (setting [8]), 99% (active); in assay [2] (at 50.0 µM), 93.7% (active). For the same compound, the growth inhibition is 69% in assay [3] (setting [7]); 99% (active) in assay [3] (setting [8]); 93.5% (active) in assay [3] (at 50.0 µM); 33% in assay [4] (setting [7]); 99% (active) in assay [4] (setting [8]); 92.7% (active) in assay [4] (at 50.0 µM). In addition, the growth inhibition in assay [5] (setting [7]) was 44%; in assay [5] (setting [8]) it was 98% (active); in assay [5] (at 50.0 µM), 92.5% (active); in assay [6] (setting [7]), 76% (active); in assay [6] (setting [8]) it was 98% (active); in assay [6] (at 50.0 µM), 90.8% (active).

Consider `Cc1nc(Nc2c(C)cccc2C)c2c(C)c[nH]c2n1`, for which the growth inhibition in assay [1] (setting [7]) is -2%; in assay [1] (setting [8]), 2%; in assay [1] (at 50.0 µM), 86.8% (active); in assay [2] (setting [7]), -5%; in assay [2] (setting [8]) it was 3%; in assay [2] (at 50.0 µM), 69.1%. The growth inhibition in assay [3] (setting [7]) is 0%; in assay [3] (setting [8]) it was 1%; in assay [3] (at 50.0 µM), 85.2% (active); in assay [4] (setting [7]), -1%; in assay [4] (setting [8]), -1%; in assay [4] (at 50.0 µM), 27.2%. In addition, the growth inhibition in assay [5] (setting [7]) was -4%; in assay [5] (setting [8]), -2%; in assay [5] (at 50.0 µM), 75.5% (active); in assay [6] (setting [7]), -2%; in assay [6] (setting [8]), -5%; in assay [6] (at 50.0 µM) it was 90.3% (active).

Regarding `O=C1c2ccccc2C(=O)c2sc(Nc3cccc(Cl)c3)nc21`, the growth inhibition in assay [1] (setting [7]) was 93% (active); in assay [1] (setting [8]), 98% (active); in assay [1] (at 50.0 µM), 89.6% (active); in assay [2] (setting [7]), 93% (active); in assay [2] (setting [8]), 99% (active); in assay [2] (at 50.0 µM) it was 92.2% (active). Moreover, the growth inhibition in assay [3] (setting [7]) is 92% (active); in assay [3] (setting [8]), 99% (active); in assay [3] (at 50.0 µM) it was 93% (active); in assay [4] (setting [7]), 54%; in assay [4] (setting [8]), 98% (active); in assay [4] (at 50.0 µM), 89.9% (active). Moreover, the growth inhibition in assay [5] (setting [7]) was 98% (active); in assay [5] (setting [8]), 97% (active); in assay [5] (at 50.0 µM) it was 90.6% (active); in assay [6] (setting [7]), 92% (active); in assay [6] (setting [8]) it was 98% (active); in assay [6] (at 50.0 µM) it was 90.5% (active).

Regarding `O=C(O)CCSCc1cc(C(=O)Nc2ccc(/C=C/c3ccc(NC(=O)c4cc(CSCCC(=O)O)c5cccnc5c4O)cc3S(=O)(=O)O)c(S(=O)(=O)O)c2)c(O)c2ncccc12`, the growth inhibition is 48% in assay [1] (setting [7]); 53% in assay [1] (setting [8]); 74% (active) in assay [1] (at 50.0 µM); 37% in assay [2] (setting [7]); 89% (active) in assay [2] (setting [8]); 61.6% in assay [2] (at 50.0 µM). Also, the growth inhibition in assay [3] (setting [7]) was 58%; in assay [3] (setting [8]), 53%; in assay [3] (at 50.0 µM), 79.1% (active); in assay [4] (setting [7]) it was 22%; in assay [4] (setting [8]), 74% (active); in assay [4] (at 50.0 µM), 45.5%. For the same compound, the growth inhibition was 59% in assay [5] (setting [7]); 96% (active) in assay [5] (setting [8]); 78.4% (active) in assay [5] (at 50.0 µM); 52% in assay [6] (setting [7]); 92% (active) in assay [6] (setting [8]); 79.5% (active) in assay [6] (at 50.0 µM).

For `Cc1ccc(S(=O)(=O)NC(=O)CC2CCCCC2)cc1`, the growth inhibition is 14% in assay [1] (setting [7]); 89% (active) in assay [1] (setting [8]); 91.2% (active) in assay [1] (at 50.0 µM); 9% in assay [2] (setting [7]); 93% (active) in assay [2] (setting [8]); 76.5% (active) in assay [2] (at 50.0 µM). The growth inhibition in assay [3] (setting [7]) was -9%; in assay [3] (setting [8]), 94% (active); in assay [3] (at 50.0 µM), 79.1% (active); in assay [4] (setting [7]) it was -4%; in assay [4] (setting [8]), 91% (active); in assay [4] (at 50.0 µM) it was 76.7% (active). Also, the growth inhibition in assay [5] (setting [7]) was 17%; in assay [5] (setting [8]) it was 94% (active); in assay [5] (at 50.0 µM), 79% (active); in assay [6] (setting [7]) it was 22%; in assay [6] (setting [8]), 96% (active); in assay [6] (at 50.0 µM), 91.5% (active).

Source of the values: PubChem BioAssay (NCI).
